Measured values: PubChem BioAssay (NCI)
This is part of a sample that, as a whole, favours compounds with a hit. Of some 83,000 tested, about 20% had one in any assay.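 Testing used 96-well plates and a 48-hour single-concentration exposure. Example: -40 means 40% of the starting cells died.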

Key:
Assay in all cases: NCI-60 one-dose screen, 48 h (100 = growth as untreated, 0 = no growth, -100 = all killed)
Conditions in all cases: 10 µM unless noted; active = growth percent below 10; inactive = the rest
K-562 leukemia = system: K-562 leukemia
MDA-MB-231 breast = system: MDA-MB-231 breast
SF-268 CNS = system: SF-268 CNS
SF-295 CNS = system: SF-295 CNS
SF-539 CNS = system: SF-539 CNS
UACC-257 melanoma = system: UACC-257 melanoma
M14 melanoma = system: M14 melanoma
MALME-3M melanoma = system: MALME-3M melanoma

Measured: growth

COc1ccc(C(=O)COc2cccc(/C=C3\CSc4ccc(Cl)cc4C3=O)c2)cc1
inactive: K-562 leukemia 22.1% | MDA-MB-231 breast 76.2% | SF-268 CNS 91% | SF-295 CNS 95.9% | SF-539 CNS 104% | UACC-257 melanoma 89.3% | M14 melanoma 102%

O=C(COc1cccc(/C=C2\Oc3ccc4ccccc4c3C2=O)c1)c1ccc(Cl)cc1
inactive: K-562 leukemia 122% | MALME-3M melanoma 69.4% | MDA-MB-231 breast 84.7% | SF-268 CNS 88.8% | SF-295 CNS 104% | SF-539 CNS 68.2% | UACC-257 melanoma 95.6% | M14 melanoma 83.6%

COc1ccc(C(=O)COc2cccc(/C=C3\COc4ccc5ccccc5c4C3=O)c2)cc1
inactive: K-562 leukemia 47.8% | MALME-3M melanoma 72% | MDA-MB-231 breast 53.7% | SF-268 CNS 83.8% | SF-295 CNS 107% | SF-539 CNS 16% | UACC-257 melanoma 79.4% | M14 melanoma 91.2%
